Laboratory results as given in PubChem BioAssay (NCI).
This is part of a sample that, as a whole, favours compounds with a hit. Of some 83,000 tested, about 20% had one in any assay.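 In brief: 96-well plates, 48 h treatment, single concentration, percent growth endpoint.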 A number with no mark means an inactive call. The source made the active and inactive calls. Rule for the calls: active = growth percent below 10; inactive = the rest.

Key:
Experiment in all cases: NCI-60 one-dose screen, 48 h (100 = growth as untreated, 0 = no growth, -100 = all killed)
Details in all cases: 10 µM unless noted
T-47D breast = tested on: T-47D breast
BT-549 breast = tested on: BT-549 breast
MDA-MB-435 melanoma = tested on: MDA-MB-435 melanoma
SW-620 colon = tested on: SW-620 colon
HCT-116 colon = tested on: HCT-116 colon
HCC-2998 colon = tested on: HCC-2998 colon
KM12 colon = tested on: KM12 colon
MCF7 breast = tested on: MCF7 breast

Row | Compound | growth (T-47D breast) | growth (BT-549 breast) [%] | growth (MDA-MB-435 melanoma) | growth (SW-620 colon) | growth (HCT-116 colon) | growth (HCC-2998 colon) | growth (KM12 colon) | growth (MCF7 breast)
1 | CCOP(=O)(OCC)c1nc(-c2ccccc2)oc1NCc1cccnc1 | 85.5% | 111 | 104% | 101% | 102% | 106% | 111% | 
2 | C=C(C)[C@@H]1CC[C@]2(C(=O)OC)CC[C@]3(C)[C@H](CC[C@@H]4[C@@]5(C)C/C(=C/NC(N)=S)C(=O)C(C)(C)[C@@H]5CC[C@]43C)[C@@H]12 | 60.9% | 126 | 93.7% | 87.3% | 74.4% | 99.4% | 82.6% | 
3 | COc1ccc(CC(C#N)c2cc3ccccc3[nH]2)cc1 (centres undefined) | 85.5% | 92.8 | 82.2% | 93.6% | 92.3% | 87.5% | 84.7% | 
4 | O=C(CN1C(=O)CCC1=O)Nc1ncc(Cc2ccc(F)cc2)s1 | 103% | 97.5 | 102% | 102% | 104% | 92.5% | 103% | 
5 | COc1ccc(/C=C2\C(=O)N=C3N2NC(c2cc(Br)ccc2O)C=C(C)N3c2ccccc2)cc1 (centres undefined) | 89.6% | 88 | 94.5% | 104% | 98.1% | 87.1% | 102% | 
6 | O=C(Nc1nn(-c2ccc(Cl)cc2Cl)nc1-c1ccccc1)c1ccccc1 | 103% | 119 | 95.3% | 105% | 84.3% | 108% | 80.8% | 
7 | OB(O)c1cccc(-c2nc3ccc4[nH]ncc4c3c3c2CCCC3)c1 | 66.6% | 35.5 | 45.3% | 29.9% | 25% | 77.3% | 36.1% | 
8 | Nc1c(C(=O)Nc2ccccc2Cl)sc2nc3c(cc12)C(O)CCC3 (centres undefined) | 38.6% | 52.1 | 1.93% (active) | 49.3% | 29.3% | 64.3% | 31.9% | 
9 | Oc1c(Cl)cc(Cl)c2ccc(Cn3cc(-c4cc(F)cc(F)c4)nn3)nc12 | 40.4% |  | 60.8% | 4.81% (active) | 5.12% (active) | 103% | 102% | 34.4%
10 | Clc1ccc(CNc2c3ccccc3nc3ccccc23)cc1 | 43.4% |  | 60.7% | 31% | 15.7% | -10.2% (active) | 35.6% | 16%
11 | COc1ccc(C/C(C)=C(/c2ccc(OCCN3CCCCC3)cc2)c2ccc(OC(=O)NCc3ccccc3)cc2)cc1 | -82.3% (active) |  | -95.4% (active) | -83.5% (active) | -90.3% (active) | -92.5% (active) | -81.2% (active) | -84.6% (active)
12 | C=C1C(=O)O[C@H]2[C@H]1CC/C(COC(=O)CCSCCC(=O)OC/C1=C/CC[C@@]3(C)O[C@H]3[C@H]3OC(=O)C(=C)[C@@H]3CC1)=C\CC[C@@]1(C)O[C@@H]21 | 19.1% |  | 8.02% (active) | -23.5% (active) | -60.2% (active) | -1.54% (active) | 34.3% | 9.43% (active)
13 | CCOC(=O)c1cn2ncnc(Oc3ccc(NC(=O)NC4CCCCC4)c(Cl)c3)c2c1C | 85% |  | 85.6% | 81.6% | 81.4% | 94.6% | 96.9% | 51.7%
14 | COc1cc(-c2nc(SCCC(C)C)nc(Nc3ccccc3Cl)c2C#N)cc(OC)c1OC | 81.5% |  | 96.6% | 102% | 89.3% | 109% | 96.3% | 85.7%
15 | Cc1ccc2c(n1)C(=O)c1[nH]c3ccccc3c1C2=O | 23.2% |  | -87.6% (active) | 48.3% | 22% |  | 37% | 31.2%
16 | Cc1ccccc1NC(=O)c1sc2nc(C)c(C(=O)/C=C/c3ccccc3)cc2c1N | 32% |  | -22.7% (active) | -10.5% (active) | 10.1% | -36.9% (active) | 9.57% (active) | 9.97% (active)
17 | COc1cccc(NC(=O)Cn2cc(CN3CCN(c4ccnc5cc(Cl)ccc45)CC3)nn2)c1 | 70.7% |  | 96.7% | 88.8% | 97% | 93% | 78.4% | 86.7%
18 | O=C1/C(=C/c2ccc(Cl)cc2)COc2ccc(O)c(O)c21 | -14.8% (active) |  | 1.56% (active) | -9.64% (active) | 0.395% (active) | 5.98% (active) | -2.9% (active) | 9.76% (active)
19 | COc1ccc(-c2cn(-c3cc(OC)c(OC)c(OC)c3)c(=O)n2C(C)=O)cc1 | 73.9% |  | 79.4% | 96.2% | 85% | 84.3% | 93.3% | 
20 | Clc1ccc(Nc2nnc(COc3ccccc3)c3ccccc23)cc1 | -5.86% (active) |  | -3.33% (active) | 15.4% | 1.21% (active) | 8.55% (active) | 0.179% (active) | 1.31% (active)
21 | O=S(=O)(NCCNc1nccc(-c2c(-c3cccc(F)c3)nc3occn23)n1)c1ccc(Br)cc1 | 76.7% |  | 68.5% | 91.8% | 69.1% | 106% | 88.9% | 
22 | N#CC1=C(N)Oc2c(sc3c(F)cccc23)C1c1ccc(F)cc1 (centres undefined) | 42.5% |  | -51.7% (active) | 35.8% | 17.4% | 57.2% | 30.3% | 
23 | CC(=O)OC[C@]12CCC(C)(C)C[C@H]1[C@@]1(O)[C@H](O)C[C@@H]3[C@@]4(C)CCCNC(C)(C)[C@@H]4CC[C@@]3(C)[C@]1(C)CC2 | 104% |  | 109% | 109% | 104% | 109% | 113% | 102%
24 | C=C(C)[C@@H]1CC[C@]2(C)[C@H](CC=C3[C@@H]4[C@H](C)[C@@H](C)CC[C@]4(CO)CC[C@]32C)[C@@]1(C)CCCN | -34.1% (active) |  | -60.3% (active) | -74.8% (active) | -57.8% (active) | -93.3% (active) | -41.3% (active) | 0.962% (active)
